Compound activity deposited in PubChem BioAssay by several laboratories.
Sampled rows, rich in hits. Any-hit rate of the full collection: about 3.4%.
14-3-3 Bad inh: inhibitors of 14-3-3 zeta/Bad binding, primary screen, biochemical, TR-FRET, bovine 14-3-3 zeta | 14-3-3 protein zeta/delta (Bos taurus), P63103 | TR-FRET 14-3-3zeta/Dy647-pBad peptide displacement, 1 h | inhibition, % at 21.7 µM | 0.71% of 220,000 active | AID 781, 2007;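 active means inhibition above about 70%, limit read from the data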;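 further: 0% = full 14-3-3 plus peptide FRET controls and 100% = background without 14-3-3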
Target sequence (P63103 whole entry, looked up): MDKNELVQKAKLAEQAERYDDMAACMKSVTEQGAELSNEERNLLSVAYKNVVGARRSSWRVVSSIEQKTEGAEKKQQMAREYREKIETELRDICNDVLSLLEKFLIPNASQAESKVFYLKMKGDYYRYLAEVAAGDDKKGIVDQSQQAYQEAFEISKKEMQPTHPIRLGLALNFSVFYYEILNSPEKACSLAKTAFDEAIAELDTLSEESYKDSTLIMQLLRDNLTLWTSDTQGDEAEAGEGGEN
Mcl1-Bid inh: Mcl-1/Bid binding inhibitors, primary screen, biochemical, TR-FRET, 1536-well. TR-FRET Mcl-1/Bid-Dy647 peptide binding. AID 1021, 2008. 0.97% of 220,000 active. inhibition, % at 21.7 µM;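 active means compounds that cut the binding signal by more than half at the single screening dose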;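 further: His-tagged Mcl-1 with europium anti-His antibody binding Bid BH3 peptide; 0% = Mcl-1 plus peptide wells and 100% = peptide-only wells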
Target sequence (Q07820 whole entry, looked up): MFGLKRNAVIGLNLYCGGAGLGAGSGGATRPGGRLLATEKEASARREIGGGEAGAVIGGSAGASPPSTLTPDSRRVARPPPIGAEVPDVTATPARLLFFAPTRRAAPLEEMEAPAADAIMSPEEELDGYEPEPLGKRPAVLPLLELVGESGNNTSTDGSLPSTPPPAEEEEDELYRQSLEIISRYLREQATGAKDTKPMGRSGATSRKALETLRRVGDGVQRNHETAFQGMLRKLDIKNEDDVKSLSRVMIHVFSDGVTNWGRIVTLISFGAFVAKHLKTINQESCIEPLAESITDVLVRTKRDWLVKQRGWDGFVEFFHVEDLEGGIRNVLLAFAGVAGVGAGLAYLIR
NCF1 inh: p47phox/p22phox peptide binding inhibitors, primary screen, biochemical, uHTS, NADPH oxidase regulatory subunit; Neutrophil cytosol factor 1 (Homo sapiens), P14598; 0.53% of 220,000 active; inhibition, % at 24.7 µM; AID 1274, 2008; fluorescence polarization, 2 h;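 further: 0% = p47phox with labelled peptide and 100% = labelled peptide alone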
Mcl1-Noxa inh: Mcl-1/Noxa binding inhibitors, primary screen, biochemical, TR-FRET, 1536-well; Induced myeloid leukemia cell differentiation protein Mcl-1 (Homo sapiens), Q07820; 1.5% of 220,000 active; TR-FRET Mcl-1/Noxa peptide binding, 2 h; inhibition, % at 21.7 µM;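 active means compounds that cut the protein-peptide binding signal by more than 50% relative to plate controls in a single-dose test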;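 further: His-tagged Mcl-1 with rhodamine Noxa BH3 peptide and terbium anti-His antibody; 0% = Mcl-1 plus Noxa peptide wells and 100% = peptide-only wells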
Mcl-1 Bim block: inhibitors of Bim peptide binding to Mcl-1, primary screen, biochemical, bead-based flow cytometry, multiplex; Induced myeloid leukemia cell differentiation protein Mcl-1 (Homo sapiens), Q07820; Bim peptide-Mcl-1 binding; inhibition, % at 10 µM; 0.1% of 190,000 active; in the data active means inhibition above about 40%;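 further: 0% = no compound tracer wells and 100% = peptide blocker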
eIF4E 4G PPI: eIF4E–eIF4G protein interaction inhibitors, primary screen, biochemical, uHTS, TR-FRET, eIF4GI fragment | Eukaryotic translation initiation factor 4E (Mus musculus) + Eukaryotic translation … | TR-FRET eIF4E-eIF4GI(517-606) binding, 2 h | inhibition, % at 21.7 µM | 0.37% of 220,000 active;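 further: 0% = full FRET control wells and 100% = background wells lacking eIF4GI fragment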
* marks the source's active call; other numbers are inactive results; . = no result given; [ ] = another dose, or the depositor's remark.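 How the source made its calls, unless noted: active means inhibition above about 30% (limit read from the data); inactive means the rest.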

SMILES	14-3-3 Bad inh	Mcl1-Bid inh	NCF1 inh	Mcl1-Noxa inh	Mcl-1 Bim block	eIF4E 4G PPI
CC1(C)Cc2c(sc3nc(NCCN4CCOCC4)n4ncnc4c23)CO1	-13.3	-6.8	1.1	27.8	0.0	61.4*
O=C(NCCCN1CCCC1=O)NC1CCCCC1	-0.2	-7.7	-7.6	12.2	54.0*	4.8
CCCC1C2C(=O)N(c3cccc(C)c3)C(=O)C2ON1c1ccccc1 (stereo not given)	-3.3	-18.7	-5.2	-18.2	.	0.6
COc1ccc(OCC(=O)N/N=C/c2ccsc2)cc1	13.2	-46.9	73.8*	7.3	-4.0	-2.9
C/C(=N\NC(=O)c1cccc(S(=O)(=O)N2CCOCC2)c1)c1cc2ccccc2o1	-5.7	-61.1	-14.7	-46.6	.	-3.1
O=C(c1ccco1)N1CCN(C(c2ccccc2Cl)c2nnnn2Cc2ccco2)CC1 (stereo not given)	79.2*	-33.5	3.7	1.4	-3.0	6.0
O=C1N/C(=C/c2ccc(N3CCOCC3)o2)C(=O)N1c1cccc(Cl)c1	-14.8	-12.6	-57.0	16.7	0.0	-1.6
Cc1cccn2c(=O)c3cc(C(N)=S)c(=N)n(CCCN4CCOCC4)c3nc12	-18.2	57.9*	-1.9	40.1	0.0	3.2
O=C(NC1CCCCCCC1)c1ccc2c(c1)OCO2	4.6	-19.5	6.7	-10.3	1.0	32.1*
Cc1[nH]n(C(N)=S)c(=O)c1C(c1ccccc1)C(C#N)C#N (stereo not given)	2.0	-53.1	-4.1	-21.1	-1.0	-1.5
Nc1nc(Nc2cccc(F)c2)nc(NCc2ccco2)c1[N+](=O)[O-]	-1.3	10.8	-11.9	37.4	.	-4.0
CCOC(=O)c1ccc(NC(=S)N(CCCN2CCN(CC)CC2)Cc2cccs2)cc1	-2.1	-21.3	9.6	10.3	-3.0	2.4
O=C(CCC(=O)OCC(=O)c1cccc([N+](=O)[O-])c1)Nc1cccc(Cl)c1Cl	-3.3	-22.4	-13.4	-1.9	0.0	1.2
Cc1ccc(NC(=O)C2CC2C)c(Cl)c1 (stereo not given)	-13.3	-21.2	-4.3	13.5	-2.0	-2.8
CC12CS(=O)(=O)CC1SC(=S)N2Cc1ccccc1 (stereo not given)	-17.5	-25.2	-5.6	13.1	1.0	-2.1
O=C1c2ccccc2C(O)N1Cc1cccs1 (stereo not given)	-3.1	-0.7	-4.8	-3.2	-8.0	1.4
CCCNC1CCS(=O)(=O)C1 (stereo not given)	-6.0	-20.5	-0.8	-46.6	0.0	-1.6
COc1cccc(Oc2cncnc2-c2ccc(OC)cc2O)c1	-8.1	-8.4	-1.5	9.7	0.0	-0.5
Cc1ccc2[nH]c(=O)c(C3C(C#N)=C(N)Oc4c3ccc3cccnc43)cc2c1 (stereo not given)	43.8	59.6*	9.3	33.4	0.0	7.9
CC(C(=O)NN)c1ccc([N+](=O)[O-])cc1 (stereo not given)	-4.7	-14.8	-4.4	4.4	-1.0	-0.6
CCN(CCNC(=O)CN1CCN(Cc2ccc(Cl)cc2)C1=O)c1ccccc1	-10.5	87.4*	0.5	-20.4	0.0	13.9
c1ccc(Cc2nn3c(COc4ccccc4)nnc3s2)cc1	21.2	-5.9	0.3	-15.5	-4.0	15.1
CN(c1ccc(OCC(=O)OCC(=O)Nc2ccccc2)cc1)S(=O)(=O)c1cccs1	-14.3	2.2	-10.8	13.2	-6.0	-4.2
CCc1nn2c(=O)cc(COc3ccc(/C=C4\C(=N)N5N=C(C)SC5=NC4=O)cc3)nc2s1	22.3	-49.0	-17.4	77.3*	2.0	20.7
C#CCn1cc(/C=N/NC(=O)COc2cccc3cccnc23)c2ccccc21	92.1*[fluorescence artefact?]	85.5*	28.9	69.7*	-7.0	10.6
SMILES	14-3-3 Bad inh	Mcl1-Bid inh	NCF1 inh	Mcl1-Noxa inh	Mcl-1 Bim block	eIF4E 4G PPI
Cc1noc(C)c1-c1nnc(-c2ccc(C(F)(F)F)cc2)o1	-5.4	-7.2	-15.3	13.0	.	1.1
O=C(CSc1ncccn1)Nc1cc(Cl)ccc1[N+](=O)[O-]	8.9	3.2	11.0	4.0	-1.0	-2.7
COc1ccc(C(=O)NC(=S)Nc2nc(C)cc(C)n2)cc1Br	-3.7	-73.9	-14.4	1.2	.	-2.7
O=C(CN1CCc2ccccc2C1)Nc1cccc(S(=O)(=O)N2CCCC2)c1	80.1*	7.9	9.3	12.0	-2.0	1.9
COc1ccc(N2C(=O)C(CN3CCCCC3)C2c2ccccc2)cc1 (stereo not given)	88.9*	-14.9	-9.5	-1.6	-1.0	-0.3
O=C(O)/C=C/c1ccc(O)c(O)c1	-5.3	-25.4	2.5	59.7*	0.0	1.9
C#CCSc1nnnn1-c1cccc(Cl)c1	-5.4	-11.3	-9.8	-0.5	.	-0.4
Cc1ccc(S(=O)(=O)NNC(=O)CCC(=O)Nc2ccccc2)cc1	3.0	-17.0	-10.2	9.5	0.0	4.5
Oc1oc(-c2ccccc2Br)nc1C=Nc1ccc(Br)cn1	76.2*	30.9	23.1	46.6	2.0	19.1
Cc1nc(SCC(=O)Nc2cc(Cl)ccc2[N+](=O)[O-])nc(C)c1C	-3.9	94.6*	-2.5	8.2	-5.0	3.3
CN(C)NC1CCS(=O)(=O)C1 (stereo not given)	52.5	-9.4	-5.2	51.6*	-1.0	2.1
OCCN1CCN(CC(O)COc2ccc(-c3ccccc3)cc2)CC1 (stereo not given)	84.2*	33.9	5.1	22.1	0.0	5.8
CCOc1ccccc1NC(=O)Nc1ccc(CC#N)cc1	-3.1	-3.4	-20.9	12.1	.	3.1
O[C@@H]1COC(Nc2ccc(N=Nc3ccccc3)cc2)C[C@@H]1O (stereo not given in full)	-2.6	-19.1	-8.3	-3.3	.	0.0
CCCC1C2C(=O)N(c3ccc(OC)cc3)C(=O)C2ON1c1ccccc1 (stereo not given)	89.8*	-12.5	3.2	-8.9	0.0	-24.1
Cc1ccc(S(=O)(=O)CCC(=O)OCc2ccc(S(=O)(=O)C(C)C)cc2)cc1	-8.0	-17.1	-0.3	4.8	0.0	0.9
CN(C1CCCCC1)S(=O)(=O)c1ccc2c(c1)c(=O)c(C(=O)NCCN1CCCC1)cn2C	11.2	14.4	51.3*	15.9	2.0	5.5
O=C(NCc1ccc(Cl)cc1)c1ccc(CNc2c(N3CCOCC3)c(=O)c2=O)cc1	3.5	6.1	2.6	-6.4	.	-7.2
CCOC(=O)C1CCN(C(=O)c2cc3ccccc3oc2=O)CC1	-6.6	-38.1	0.1	7.4	-1.0	-3.8
